Each structure is given as a SMILES string. Inconclusive results are not listed. Where a structure was tested more than once in an assay, its records may differ in their call. Calls of active or inactive are those of the source. How the source made its calls, unless noted: active means hit-call score of the fitted dose curve at least 0.9, where 1 is the maximum; inactive means score below 0.9.

In PubChem BioAssay (EPA / NIEHS) one finds outcome and AC50 data, which are given here for six molecules.

Assay [1] addresses Bile acid receptor (Homo sapiens) (UniProt Q96RI1). Nature of the assay: OT_FXR_FXRSRC1_1440: Odyssey Thera (OT) 24-hour HEK293T Protein-Complementation Assay for Farnesoid X receptor/SRC-1 Co-activator (AID 2283384; active means hit-call score of the fitted dose curve at least 0.9, where 1 is the maximum). The gist of the method:
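Cell-based binding reporter: interaction of FXR with SRC-1 brings reporter fragments together, giving a fluorescence signal read 24 h after dosing of HEK293T cells.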

The target in assay [2] is Retinoic acid receptor RXR-alpha (Homo sapiens) (UniProt P19793). Nature of the assay: OT_NURR1_NURR1RXRa_0480: Odyssey Thera (OT) 8-hour HEK293T Protein Complementation Assay for Nurr1/retinoid X receptor (RXR) (AID 2283385; active means hit-call score of the fitted dose curve at least 0.9, where 1 is the maximum). The gist of the method: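 Compounds are applied to HEK293T cells carrying Nurr1 and RXRα linked to reporter fragments. After 8 h, fluorescence intensity reports heterodimer formation, with DMSO as baseline.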
Retinoic acid receptor RXR-alpha (Homo sapiens), sequence (P19793 whole entry, looked up, the tested form may be a part): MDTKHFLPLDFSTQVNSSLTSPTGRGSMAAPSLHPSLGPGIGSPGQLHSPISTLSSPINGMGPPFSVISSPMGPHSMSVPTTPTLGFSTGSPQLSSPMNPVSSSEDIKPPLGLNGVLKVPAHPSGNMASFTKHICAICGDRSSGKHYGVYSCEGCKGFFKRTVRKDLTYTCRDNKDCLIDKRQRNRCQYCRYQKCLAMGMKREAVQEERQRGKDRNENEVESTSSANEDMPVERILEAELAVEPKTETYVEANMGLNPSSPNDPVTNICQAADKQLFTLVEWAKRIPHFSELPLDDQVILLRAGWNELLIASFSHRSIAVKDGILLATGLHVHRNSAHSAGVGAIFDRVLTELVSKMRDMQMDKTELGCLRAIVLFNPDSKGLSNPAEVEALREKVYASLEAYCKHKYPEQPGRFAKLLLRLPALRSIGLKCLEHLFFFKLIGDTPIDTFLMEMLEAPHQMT

Assay [3] has the same target. Nature of the assay: OT_NURR1_NURR1RXRa_1440: Odyssey Thera (OT) 24-hour HEK293T Protein Complementation Assay for Nurr1/retinoid X receptor (RXR) (AID 2283386; active means hit-call score of the fitted dose curve at least 0.9, where 1 is the maximum). The gist of the method:
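Measured as fluorescence from a reconstituted split reporter, this 24 h HEK293T complementation assay scores compound-induced gain of Nurr1/RXRα association relative to DMSO.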

Assay [4] concerns the target Peroxisome proliferator-activated receptor gamma (Homo sapiens) (UniProt P37231). The assay is described as follows: OT_PPARg_PPARgSRC1_0480: Odyssey Thera (OT) 8-hour Protein-Complementation Assay for Peroxisome Proliferator-activated Receptor Gamma / SRC-1 Co-activator (AID 2283387; active means hit-call score of the fitted dose curve at least 0.9, where 1 is the maximum;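 further: nuclear to cytoplasmic split Venus YFP fluorescence ratio reporting PPARg SRC-1 interaction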). The gist of the method: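 Read-out: 488 nm N/C fluorescence ratio from complemented Venus YFP fragments, ≥350 cells per image, gain-of-signal fitted against DMSO baseline. Fusions of PPARg/SRC-1 with IFP1/IFP2 expressed transiently in HEK293T; compounds applied 8 h.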

Assay [5] has the same target. Nature of the assay: OT_PPARg_PPARgSRC1_1440: Odyssey Thera (OT) 24-hour Protein-Complementation Assay for Peroxisome Proliferator-activated Receptor Gamma/ SRC-1 Co-activator (AID 2283388; active means hit-call score of the fitted dose curve at least 0.9, where 1 is the maximum;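 further: nuclear to cytoplasmic ratio of reconstituted Venus YFP fluorescence in fixed imaged cells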). The essentials: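 Readout: nuclear-to-cytoplasmic 488 nm fluorescence ratio, ≥350 cells per image, 8 images per well, after 24 h compound exposure of HEK293T expressing PPARg/SRC-1 split-YFP fusions. Activity fitted in positive direction against DMSO.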

Read-out in assay [6]: Tumor necrosis factor receptor superfamily member 6 (Homo sapiens) (UniProt P25445)
The assay is described as follows: LTEA_HepaRG_FAS: Life Technologies and Expression Analysis (LTEA) Assay for Fas cell surface death receptor (FAS) using HepaRG (AID 2283447). The following applies: mRNA level, 48 h; actives raise or lower the signal. The gist of the method: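 Differentiated human HepaRG cells, pre-cultured 48 h, were exposed in duplicate for 48 h to 8-point half-log concentrations (top 100 uM, 0.5% DMSO) in serum-free induction medium; FAS mRNA measured by qRT-PCR, normalized to ACTB/GAPDH/POLR2A, bidirectional fit versus DMSO.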

Read-out in assay [7]: Fatty acid synthase (Homo sapiens) (UniProt P49327)
The assay is described as follows: LTEA_HepaRG_FASN: Life Technologies and Expression Analysis (LTEA) Assay for Fatty Acid Synthase (FASN) using HepaRG (AID 2283448). Conditions: mRNA level, 48 h; actives raise or lower the signal. The essentials: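 Transcript-level assay: HepaRG liver cells are treated for 48 h across an eight-point range topping at 100 uM, and FASN mRNA, normalized to three housekeeping genes, is compared with DMSO controls in both directions.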

Read-out in assay [8]: Cyclin D2 (CCND2), CCND2 (gene 894)
Nature of the assay: LTEA_HepaRG_CCND2: Life Technologies and Expression Analysis (LTEA) Assay for Cyclin D2 (CCND2) using HepaRG (AID 2283449).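 Further: CCND2 transcript measured by TaqMan qRT-PCR and normalised to three housekeeping genes.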 Conditions: mRNA level, 48 h; actives raise or lower the signal. The essentials:
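Differentiated human HepaRG cells were exposed for 48 h in serum-free induction medium to eight half-log concentrations topping at 100 uM (0.5% DMSO vehicle). CCND2 mRNA was quantified by TaqMan qRT-PCR, normalised to ACTB, GAPDH and POLR2A, and fitted bidirectionally against DMSO.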

Read-out in assay [9]: Cyclin D1 (CCND1), CCND1 (gene 595)
Nature of the assay: LTEA_HepaRG_CCND1: Life Technologies and Expression Analysis (LTEA) Assay for Cyclin D1 (CCND1) using HepaRG (AID 2283451).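 On AC50: TaqMan qRT-PCR transcript level normalised to ACTB GAPDH and POLR2A housekeeping genes.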 Conditions: mRNA level, 48 h; actives raise or lower the signal. The essentials: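 qRT-PCR (Fluidigm 96.96 array) read-out of transcript level, housekeeping-normalized (ACTB/GAPDH/POLR2A). HepaRG cells, 48 h chemical exposure, 8-point half-log series from 100 uM, 0.5% DMSO vehicle; gain or loss relative to DMSO baseline.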

Read-out in assay [10]: catalase (CAT), CAT (gene 847)
The assay is described as follows: LTEA_HepaRG_CAT: Life Technologies and Expression Analysis (LTEA) Assay for catalase (CAT) using HepaRG (AID 2283452). The following applies: mRNA level, 48 h; actives raise or lower the signal. The essentials:
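Differentiated HepaRG cells in serum-free induction medium were dosed 48 h in duplicate, eight half-log concentrations from 100 uM in 0.5% DMSO. Transcript measured by TaqMan qRT-PCR, normalised to ACTB/GAPDH/POLR2A, fitted bidirectionally against DMSO.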

Read-out in assay [11]: flavin-containing dimethylaniline monooxygenases 3 (FMO3), FMO3 (gene 2328)
Nature of the assay: LTEA_HepaRG_FMO3: Life Technologies and Expression Analysis (LTEA) Assay for flavin-containing dimethylaniline monooxygenases 3 (FMO3) using HepaRG (AID 2283453).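 On AC50: FMO3 transcript by TaqMan qRT-PCR normalized to ACTB GAPDH and POLR2A.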 Conditions: mRNA level, 48 h; actives raise or lower the signal. The gist of the method:
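HepaRG, 48 h exposure, 8-pt half-log series from 100 uM, 0.5% DMSO vehicle, duplicates; FMO3 transcript by Fluidigm TaqMan qRT-PCR, housekeeping-normalized; gain/loss fit vs DMSO.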

Read-out in assay [12]: Cytochrome P450 (CYP1A1), CYP1A1 (gene 1543)
The assay is described as follows: LTEA_HepaRG_CYP1A1: Life Technologies and Expression Analysis (LTEA) Assay for Cytochrome P450 (CYP1A1) using HepaRG (AID 2283454). The following applies: mRNA level, 48 h; actives raise or lower the signal. The gist of the method: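 qRT-PCR read-out: CYP1A1 transcript normalized to three housekeeping genes, fitted bidirectionally against 0.5% DMSO vehicle baseline. Human HepaRG cells, 48 h chemical exposure, 8-point half-log series topping at 100 uM.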

Read-out in assay [13]: CFLAR gene, CFLAR (gene 8837)
Nature of the assay: LTEA_HepaRG_CFLAR: Life Technologies and Expression Analysis (LTEA) Assay for CFLAR gene using HepaRG (AID 2283455). Conditions: mRNA level, 48 h; actives raise or lower the signal. The gist of the method: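 HepaRG cells were plated for 48 h, switched to serum-free induction medium, then exposed in duplicate for 48 h to 8 concentrations (top 100 uM, half-log steps, 0.5% DMSO). CFLAR mRNA was measured by qRT-PCR, normalized to ACTB, GAPDH and POLR2A.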

Assay [14] in a line: CEETOX_H295R_11DCORT: CeeTox H295R High-throughput Steroidogenesis Assay for 11-Deoxycortisol (11DCORT) (AID 2283432).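 On AC50: human adrenal H295R cells prestimulated with 10 µM forskolin for 48 h; 11-deoxycortisol secreted into the medium measured by LC-MS/MS.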 The following applies: actives raise or lower the signal. The essentials:
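H295R cells; 10 uM forskolin prestim 48 h; compound in 0.1% DMSO 48 h; media extracted with MTBE; 11-deoxycortisol by LC-MS/MS, 7-point standard curve; gain/loss vs DMSO baseline; viability by MTT in same wells.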

The nature of assay [15]: CEETOX_H295R_CORTIC: CeeTox H295R High-throughput Steroidogenesis Assay for Corticosterone (CORTIC) (AID 2283437).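 Further: corticosterone secreted into medium quantified by mass spectrometry.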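 On AC50: human H295R adrenal cells prestimulated with forskolin before chemical exposure.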 Conditions: actives raise or lower the signal. The essentials: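 H295R cells were prestimulated 48 h with 10 uM forskolin, then exposed 48 h to test chemical in 0.1% DMSO. Medium corticosterone was MTBE-extracted and quantified by HPLC-MS/MS; bidirectional fit versus DMSO baseline.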

Assay [16] in a line: CEETOX_H295R_CORTISOL: CeeTox H295R High-throughput Steroidogenesis Assay for Cortisol (AID 2283438).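 Further: cortisol secreted into medium quantified by LC-MS/MS.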 Conditions: actives raise or lower the signal. The essentials:
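Human adrenocortical H295R cells (passage ≤10) received test chemicals for 48 h after forskolin priming. Secreted cortisol was measured by LC-MS/MS.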

The nature of assay [17]: CEETOX_H295R_DOC: CeeTox H295R High-throughput Steroidogenesis Assay for DOC (AID 2283439). The following applies: actives raise or lower the signal. The gist of the method: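 Secreted DOC was quantified from H295R media by HPLC-MS/MS after 48 h chemical exposure following 48 h forskolin (10 uM) prestimulation. Values were fitted in both directions relative to DMSO, the negative control and baseline.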

Assay [18] can be described thus: CEETOX_H295R_PROG: CeeTox H295R High-throughput Steroidogenesis Assay for Progesterone (PROG) (AID 2283442).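 On AC50: human H295R adrenal cells primed with 10 µM forskolin before dosing.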 The following applies: actives raise or lower the signal. The gist of the method: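 Progesterone read-out: HPLC-MS/MS on MTBE extracts of conditioned medium after 48 h chemical exposure of forskolin-primed (10 uM, 48 h) H295R cells. Gain or loss of signal was fitted relative to DMSO baseline.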

Read-out in assay [19]: Cyclin Dependent Kinase Inhibitor 1A (CDKN1A), CDKN1A (gene 1026)
Nature of the assay: LTEA_HepaRG_CDKN1A: Life Technologies and Expression Analysis (LTEA) Assay for Cyclin Dependent Kinase Inhibitor 1A (CDKN1A) using HepaRG (AID 2283450). The following applies: mRNA level, 48 h; actives raise or lower the signal. The essentials:
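HepaRG, 48 h dosing, 8-pt half-log series from 100 uM top, 0.5% DMSO vehicle, duplicates. Readout: TaqMan qRT-PCR of CDKN1A transcript, housekeeping-normalized (ACTB, GAPDH, POLR2A). Up/down curve fit relative to DMSO.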

Peroxisome proliferator-activated receptor gamma (Homo sapiens), sequence (P37231 whole entry, looked up, the tested form may be a part): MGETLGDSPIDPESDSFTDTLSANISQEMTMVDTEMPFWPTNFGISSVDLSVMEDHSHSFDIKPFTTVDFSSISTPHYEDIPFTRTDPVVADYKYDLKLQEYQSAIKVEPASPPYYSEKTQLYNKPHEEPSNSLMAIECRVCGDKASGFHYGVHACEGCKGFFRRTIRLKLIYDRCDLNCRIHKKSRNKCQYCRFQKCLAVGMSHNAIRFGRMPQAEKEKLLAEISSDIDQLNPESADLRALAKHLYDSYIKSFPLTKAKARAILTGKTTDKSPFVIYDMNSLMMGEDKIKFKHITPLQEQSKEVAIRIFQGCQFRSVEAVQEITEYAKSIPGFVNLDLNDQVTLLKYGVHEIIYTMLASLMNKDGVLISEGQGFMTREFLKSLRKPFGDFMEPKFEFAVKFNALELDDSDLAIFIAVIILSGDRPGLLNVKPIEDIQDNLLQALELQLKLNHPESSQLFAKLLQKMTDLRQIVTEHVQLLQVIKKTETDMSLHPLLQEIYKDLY
Bile acid receptor (Homo sapiens), sequence (Q96RI1 whole entry, looked up, the tested form may be a part): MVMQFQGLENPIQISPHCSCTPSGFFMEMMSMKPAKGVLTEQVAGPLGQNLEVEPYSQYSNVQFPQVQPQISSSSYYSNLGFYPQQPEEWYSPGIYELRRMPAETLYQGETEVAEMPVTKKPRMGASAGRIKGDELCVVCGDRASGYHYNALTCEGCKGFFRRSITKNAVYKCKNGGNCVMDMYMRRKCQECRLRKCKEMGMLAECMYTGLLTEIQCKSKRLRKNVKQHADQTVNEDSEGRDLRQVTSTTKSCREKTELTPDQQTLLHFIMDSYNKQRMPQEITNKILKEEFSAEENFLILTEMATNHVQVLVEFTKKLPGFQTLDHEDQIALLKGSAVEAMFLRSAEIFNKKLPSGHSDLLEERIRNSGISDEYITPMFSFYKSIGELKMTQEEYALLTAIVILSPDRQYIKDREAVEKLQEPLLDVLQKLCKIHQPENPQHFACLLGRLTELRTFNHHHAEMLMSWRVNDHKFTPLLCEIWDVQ
Fatty acid synthase (Homo sapiens), sequence (P49327 whole entry, looked up): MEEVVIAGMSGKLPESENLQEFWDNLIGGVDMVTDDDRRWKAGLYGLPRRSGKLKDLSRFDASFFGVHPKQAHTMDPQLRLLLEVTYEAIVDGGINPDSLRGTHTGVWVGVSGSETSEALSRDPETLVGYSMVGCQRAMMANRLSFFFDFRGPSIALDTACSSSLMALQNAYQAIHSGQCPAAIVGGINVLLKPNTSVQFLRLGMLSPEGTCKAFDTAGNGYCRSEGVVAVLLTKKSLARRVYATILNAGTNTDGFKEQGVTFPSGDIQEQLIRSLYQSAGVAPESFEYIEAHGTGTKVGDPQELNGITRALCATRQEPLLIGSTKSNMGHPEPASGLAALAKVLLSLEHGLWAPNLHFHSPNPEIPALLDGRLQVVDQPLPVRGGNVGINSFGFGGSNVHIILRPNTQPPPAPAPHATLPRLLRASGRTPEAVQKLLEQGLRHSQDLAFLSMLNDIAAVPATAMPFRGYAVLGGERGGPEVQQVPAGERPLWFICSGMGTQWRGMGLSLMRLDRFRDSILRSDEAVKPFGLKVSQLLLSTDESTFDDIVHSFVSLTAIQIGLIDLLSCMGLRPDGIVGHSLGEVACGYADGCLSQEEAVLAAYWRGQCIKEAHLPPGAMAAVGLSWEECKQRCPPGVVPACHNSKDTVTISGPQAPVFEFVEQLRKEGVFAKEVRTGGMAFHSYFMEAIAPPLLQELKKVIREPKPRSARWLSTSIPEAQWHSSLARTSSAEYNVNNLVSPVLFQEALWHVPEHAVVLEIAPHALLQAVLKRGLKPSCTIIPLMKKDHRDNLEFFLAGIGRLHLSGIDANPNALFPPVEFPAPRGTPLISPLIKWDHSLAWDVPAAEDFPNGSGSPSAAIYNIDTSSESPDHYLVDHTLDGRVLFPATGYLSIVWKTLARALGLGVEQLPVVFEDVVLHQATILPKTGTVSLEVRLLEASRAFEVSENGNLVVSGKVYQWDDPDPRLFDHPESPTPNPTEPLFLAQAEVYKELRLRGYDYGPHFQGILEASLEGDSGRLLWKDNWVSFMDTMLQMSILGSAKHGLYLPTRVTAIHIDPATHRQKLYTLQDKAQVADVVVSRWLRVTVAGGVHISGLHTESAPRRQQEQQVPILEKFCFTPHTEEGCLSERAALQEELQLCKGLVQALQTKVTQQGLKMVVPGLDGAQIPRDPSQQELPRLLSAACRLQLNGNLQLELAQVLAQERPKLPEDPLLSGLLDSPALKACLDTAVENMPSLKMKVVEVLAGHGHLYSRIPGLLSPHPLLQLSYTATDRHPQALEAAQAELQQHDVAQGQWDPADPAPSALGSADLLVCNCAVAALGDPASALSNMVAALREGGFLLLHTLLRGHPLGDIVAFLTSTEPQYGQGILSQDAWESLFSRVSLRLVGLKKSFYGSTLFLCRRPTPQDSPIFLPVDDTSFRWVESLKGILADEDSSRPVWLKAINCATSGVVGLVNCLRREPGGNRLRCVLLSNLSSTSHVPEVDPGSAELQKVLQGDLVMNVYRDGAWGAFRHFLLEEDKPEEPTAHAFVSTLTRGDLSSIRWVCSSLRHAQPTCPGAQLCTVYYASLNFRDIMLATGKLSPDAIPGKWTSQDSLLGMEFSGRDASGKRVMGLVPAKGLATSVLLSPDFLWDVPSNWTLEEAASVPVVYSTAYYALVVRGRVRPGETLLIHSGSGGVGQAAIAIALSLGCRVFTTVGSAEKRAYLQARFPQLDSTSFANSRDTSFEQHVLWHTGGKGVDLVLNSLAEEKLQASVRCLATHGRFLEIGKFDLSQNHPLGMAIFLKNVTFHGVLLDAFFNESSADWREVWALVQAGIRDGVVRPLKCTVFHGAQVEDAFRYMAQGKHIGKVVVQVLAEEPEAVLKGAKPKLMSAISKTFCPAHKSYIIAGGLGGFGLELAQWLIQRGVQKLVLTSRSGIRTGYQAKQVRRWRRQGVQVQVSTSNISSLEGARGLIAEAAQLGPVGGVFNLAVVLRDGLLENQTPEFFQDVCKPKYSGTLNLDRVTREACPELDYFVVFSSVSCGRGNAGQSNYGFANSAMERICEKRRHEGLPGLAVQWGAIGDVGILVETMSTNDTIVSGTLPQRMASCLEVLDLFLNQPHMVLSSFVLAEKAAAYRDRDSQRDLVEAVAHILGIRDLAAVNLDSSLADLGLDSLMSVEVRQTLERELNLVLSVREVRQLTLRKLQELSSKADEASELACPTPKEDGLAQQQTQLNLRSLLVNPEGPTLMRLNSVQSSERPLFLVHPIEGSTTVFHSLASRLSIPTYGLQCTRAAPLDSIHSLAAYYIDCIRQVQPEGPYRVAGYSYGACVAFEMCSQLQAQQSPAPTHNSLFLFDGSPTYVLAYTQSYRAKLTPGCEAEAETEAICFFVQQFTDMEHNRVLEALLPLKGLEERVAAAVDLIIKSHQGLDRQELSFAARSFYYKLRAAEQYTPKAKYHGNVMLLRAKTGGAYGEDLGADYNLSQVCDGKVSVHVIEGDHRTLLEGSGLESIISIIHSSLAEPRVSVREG

Broadly, the AC50 is the concentration giving half of the maximal activity seen. With `O=C=NCCCCCCN=C=O`, the molecule was called inactive in [1], in assay [2], in [3], in assay [4], in [5] and in [6]. The molecule was classed as inactive in [7], in [8], in [9], in [10], in assay [11] and in [13]. In addition, in assay [12], the AC50 was 80.1 µM (active).
On to `CCCCCCCCCCCCO`, for which the molecule was called inactive in assay [1], in assay [2], in [4], in assay [5], in [6] and in assay [7]. Moreover, the result in [8], in assay [10], in assay [11], in assay [12] and in assay [13] was inactive.
Take `OC12N=C(c3ccccc3)SC1Cc1cc(Cl)ccc12` (stereo not drawn): the AC50 in assay [1] was 31.4 µM (active); in assay [3], 30 µM (active); in [14], 32.8 µM (active); in assay [15], 17.7 µM (active); in [16], 28.5 µM (active); in assay [17], 17.6 µM (active). In addition, the AC50 in assay [7] was 2.18 µM (active); in assay [9] it was 9.92 µM (active); in [10] it was 16.6 µM (active); in [11] it was 15.7 µM (active); in assay [12], 1.21 µM (active); in assay [13], 5 µM (active). Moreover, the call in [2], in assay [4], in [5], in assay [18], in assay [6] and in [8] was inactive.
On to `Clc1cc(Cl)c2c(c1)N=C1CCCCCN1C2`, for which the outcome in assay [1], in assay [2], in assay [3], in assay [4], in assay [5] and in [14] was inactive. Also, the call in [15], in [16], in [17], in assay [18], in assay [6] and in [7] was inactive. Also, the molecule was classed as inactive in assay [8], in [9], in assay [10], in assay [11] and in [13]. The AC50 in assay [12] is 1.61 µM (active).
Regarding `CC(C)(C)c1cc(/C=C2\SC(N)=NC2=O)cc(C(C)(C)C)c1O`, the AC50 in assay [1] is 50 µM (active); in assay [4] it was 77.1 µM (active); in assay [5], 66 µM (active); in [15], 0.754 µM (active); in assay [17], 0.866 µM (active); in assay [18] it was 0.897 µM (active). Also, the AC50 is 12.2 µM (active) in [7]; 22.2 µM (active) in [19]; 16.5 µM (active) in [10]; 23.9 µM (active) in assay [11]; 27.5 µM (active) in assay [13]. Moreover, the molecule was classed as inactive in [2], in assay [3], in assay [4], in assay [5], in assay [14] and in [16]. In addition, the molecule was called inactive in assay [6], in assay [8] and in assay [12].
Regarding `Cc1cc2c(cc1C(F)(F)F)N(C(=O)Nc1ccc(Oc3cccnc3C)nc1)CC2`, the AC50 in assay [1] was 4.55 µM (active); in [2] it was 29.2 µM (active); in assay [14], 0.381 µM (active); in assay [16], 0.588 µM (active); in [17], 0.227 µM (active); in [18], 0.257 µM (active). The AC50 in [6] is 78.5 µM (active); in assay [10] it was 46 µM (active); in [11] it was 46 µM (active); in assay [12] it was 3.67 µM (active); in assay [13] it was 72.6 µM (active). The molecule was called inactive in [3], in assay [4], in assay [5], in [15], in assay [7] and in assay [8]. The molecule was called inactive in [19].
